# Records with an inconclusive call do not appear. A call without a number means that no potency is given here. Active and inactive are the calls of the source. The call rests on the fitted dose curve; in most records, active means well fitted inhibition curve with a large enough effect; inconclusive means small, poorly fitted or top-dose-only effect; inactive means flat fitted curve, though single readings scatter. Where a SMILES comes first, the peptide text is derived from it. [ ]: non-standard residue; d: D form. pGlu = O=C1CC[C@@H](C(=O)O)N1; Thz = O=C(O)[C@@H]1CSCN1
# Tests used:
# Experiment in all cases: qHTS profiling for inhibitors of Plasmodium falciparum proliferation (AID 504749); further: nearly all actives have a fitted effect of over 60% in size
# Conditions in all cases: P. falciparum in erythrocytes, SYBR Green DNA, 72 h; series mostly up to 28.7 µM
# CP329 = system: CP329
# Outline: (§1)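 Each compound contacts P. falciparum-infected red blood cells for 72 h at 37 C; lysis buffer (Tris, EDTA, saponin, Triton X, SYBR Green I) is added and fluorescence measured next morning; values normalized to controls.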
# CP335 = system: CP335
# Outline: as §1
# DFO2036 = system: DFO2036
# Outline: as §1
# DIV14 = system: DIV14
# Outline: as §1
# DIV17 = system: DIV17
# Outline: as §1
# DIV30 = system: DIV30
# Outline: as §1
# Dd2 = system: Dd2
# Outline: as §1
# ECU = system: ECU
# Outline: as §1
# FAB9 = system: FAB9
# Outline: as §1
# GB4 = system: GB4
# Outline: as §1
# Potency means the concentration at half of the fitted maximal effect.
Compound,Potency (CP329),Potency (CP335),Potency (DFO2036),Potency (DIV14),Potency (DIV17),Potency (DIV30),Potency (Dd2),Potency (ECU),Potency (FAB9),Potency (GB4)
CCOc1ccc2nc(S(N)(=O)=O)sc2c1,inactive,inactive,inactive,inactive,inactive,inactive,inactive,inactive,inactive,inactive
C=C(Nc1ccc(OCC)cc1)Nc1ccc(OCC)cc1,inactive,inactive,inactive,inactive,inactive,inactive,inactive,inactive,inactive,
CCCCCC[C@@H](O)C/C=C\CCCCCCCC(=O)O,inactive,inactive,inactive,inactive,inactive,inactive,inactive,inactive,inactive,inactive
CCCCCCOc1ccccc1C(N)=O,inactive,inactive,inactive,inactive,inactive,inactive,inactive,inactive,inactive,inactive
Cc1ccc(C(=O)c2ccc(CC(=O)O)n2C)cc1,inactive,inactive,inactive,inactive,inactive,inactive,inactive,inactive,inactive,inactive
O=C(O)/C=C/C(O)c1ccc(Cl)cc1 (stereo not drawn),inactive,inactive,inactive,inactive,inactive,inactive,inactive,inactive,inactive,inactive
C#C[C@]1(O)CC[C@H]2[C@@H]3CCc4cc(O)ccc4[C@H]3CC[C@@]21C,inactive,inactive,inactive,inactive,inactive,inactive,inactive,inactive,inactive,inactive
CCC1C(=O)OCC1Cc1cncn1C (stereo not drawn),inactive,inactive,inactive,inactive,inactive,inactive,inactive,inactive,inactive,inactive
CN1CCN(c2cc3c(nn2)Oc2ccccc2N3C)CC1,inactive,inactive,inactive,inactive,inactive,inactive,inactive,inactive,inactive,inactive
O=C(O)[C@H](CC(=O)N1C[C@H]2CCCC[C@H]2C1)Cc1ccccc1,inactive,inactive,inactive,inactive,inactive,inactive,inactive,inactive,inactive,inactive
CC1(C)S[C@@H]2[C@H](NC(=O)[C@H](NC(=O)N3CCN(S(C)(=O)=O)C3=O)c3ccccc3)C(=O)N2[C@H]1C(=O)O,inactive,inactive,inactive,inactive,inactive,inactive,inactive,inactive,inactive,inactive
CC1(C)[C@@H](O)CC[C@]2(C)[C@H]3C(=O)C=C4[C@@H]5C[C@@](C)(C(=O)O)CC[C@]5(C)CC[C@@]4(C)[C@]3(C)CC[C@@H]12,inactive,inactive,inactive,inactive,inactive,inactive,inactive,inactive,inactive,inactive
CCCCCCCCCCCC(=O)[O][Sn]([CH2]CCC)([CH2]CCC)[O]C(=O)CCCCCCCCCCC,inactive,inactive,inactive,inactive,inactive,inactive,inactive,inactive,inactive,inactive
O=C(O)[C@H](O)[C@@H](O)[C@H](O)[C@H](O)CO,inactive,inactive,inactive,inactive,inactive,inactive,inactive,inactive,inactive,inactive
Nc1c(CC(=O)O)cccc1C(=O)c1ccc(Br)cc1,inactive,inactive,inactive,inactive,inactive,inactive,inactive,inactive,inactive,inactive
CC(C(=O)O)c1ccc2c(c1)[nH]c1ccc(Cl)cc12 (stereo not drawn),inactive,inactive,inactive,inactive,inactive,inactive,inactive,inactive,inactive,inactive
COc1cc2c3cc1Oc1cc(ccc1O)C[C@@H]1c4c(cc(OC)c(O)c4Oc4ccc(cc4)C[C@@H]3N(C)CC2)CC[N+]1(C)C,inactive,inactive,inactive,inactive,inactive,inactive,inactive,inactive,inactive,inactive
C=CCCCCCCCCC(=O)O,inactive,inactive,inactive,inactive,inactive,inactive,inactive,inactive,inactive,inactive
C=CCN1C(=O)C(CC(C)C)NC1=S (stereo not drawn),inactive,inactive,inactive,inactive,inactive,inactive,inactive,inactive,inactive,inactive
Nc1ccc(C(=O)O)c(O)c1,inactive,inactive,inactive,inactive,inactive,inactive,inactive,inactive,inactive,inactive
CCCCCCCCCCCCCCCCCC(=O)O,inactive,inactive,inactive,inactive,inactive,inactive,inactive,inactive,inactive,inactive
C=CC(N)CCC(=O)O (stereo not drawn),inactive,inactive,inactive,inactive,inactive,inactive,inactive,inactive,inactive,inactive

Compound,Potency (CP329),Potency (CP335),Potency (DFO2036),Potency (DIV14),Potency (DIV17),Potency (DIV30),Potency (Dd2),Potency (ECU),Potency (FAB9),Potency (GB4)
CC1OC1P(=O)(O)O (stereo not drawn),inactive,inactive,inactive,inactive,inactive,inactive,inactive,inactive,inactive,inactive
O=C(/C=C/c1ccccc1)NCCO,inactive,inactive,inactive,inactive,inactive,inactive,inactive,inactive,inactive,inactive
Nc1ccc(O)c(C(=O)O)c1,inactive,inactive,inactive,inactive,inactive,inactive,inactive,inactive,inactive,inactive
Cc1c(Nc2ncccc2C(=O)O)cccc1C(F)(F)F,inactive,inactive,inactive,inactive,inactive,inactive,inactive,inactive,inactive,inactive
Cc1ccccc1CNc1ncnc2c1ncn2C1OC(CO)C(O)C1O (stereo not drawn),inactive,inactive,inactive,inactive,inactive,inactive,inactive,inactive,inactive,inactive
Cc1ccc(O)c(-n2nc3ccccc3n2)c1,inactive,inactive,inactive,inactive,inactive,inactive,inactive,inactive,inactive,inactive
N=c1ccn2c(n1)O[C@H]1[C@H](O)[C@@H](CO)O[C@H]12,inactive,inactive,inactive,inactive,inactive,inactive,inactive,inactive,inactive,inactive
[O-][n+]1ccccc1SSc1cccc[n+]1[O-],1.35 µM (active),0.601 µM (active),0.891 µM (active),0.757 µM (active),0.536 µM (active),1.2 µM (active),0.891 µM (active),1.12 µM (active),1.58 µM (active),0.757 µM (active)
O=C(O)COc1ccc(C(=O)c2cccs2)c(Cl)c1Cl,inactive,inactive,inactive,inactive,inactive,inactive,inactive,inactive,inactive,inactive
O=C1CC[C@@H](C(=O)N2CSC[C@H]2C(=O)O)N1 ([pGlu]-[Thz]-OH),inactive,inactive,inactive,inactive,inactive,inactive,inactive,inactive,inactive,inactive
CC1(C)C[C@@H]1C(=O)N/C(=C\CCCCSC[C@H](N)C(=O)O)C(=O)O,inactive,inactive,inactive,inactive,inactive,inactive,inactive,inactive,inactive,inactive
CCOC(=O)c1ccccc1O,inactive,inactive,inactive,inactive,inactive,inactive,inactive,inactive,inactive,inactive
COC(=O)C1=C(C)NC(C)=C(C(=O)OCC(C)C)C1c1ccccc1[N+](=O)[O-] (stereo not drawn),,,,10.7 µM (active),,16.9 µM (active),,10 µM (active),,12 µM (active)
O=C(OCc1ccccc1)c1ccccc1,inactive,inactive,inactive,inactive,,inactive,inactive,inactive,inactive,inactive
Nc1cc(-c2ccncc2)c[nH]c1=O,inactive,inactive,inactive,,inactive,inactive,inactive,inactive,inactive,inactive
Clc1ccccc1-c1nc(-c2ccncc2)no1,inactive,inactive,inactive,,15.1 µM (active),inactive,inactive,,inactive,inactive
CN1[C@@H]2CC[C@H]1CC(OC(=O)C(CO)c1ccccc1)C2 (stereo partly drawn),inactive,inactive,inactive,inactive,inactive,,inactive,inactive,inactive,inactive
COc1cc(/C=C/C(=O)CC(=O)/C=C/c2ccc(O)c(OC)c2)ccc1O,,,,16.9 µM (active),13.5 µM (active),13.5 µM (active),12.6 µM (active),1 µM (active),inactive,12 µM (active)
Oc1c(Br)cc(Br)c2cccnc12,inactive,inactive,inactive,inactive,inactive,inactive,inactive,inactive,inactive,inactive
COc1ccc(/C=C/C(=O)Nc2ccccc2C(=O)O)cc1OC,inactive,inactive,inactive,inactive,inactive,,inactive,inactive,inactive,
CN(C)c1ccc(C(=C2C=CC(=[N+](C)C)C=C2)c2ccccc2)cc1,,4.78 µM (active),,,6.01 µM (active),,11.2 µM (active),,inactive,4.26 µM (active)

# — PubChem BioAssay (NCATS)
